Source: PubChem BioAssay
The list is not random: actives were taken first. Their share in the collection is about 2.3%.
CHRM1 agonist: activates human CHRM1 receptor; activation, % at 3 µM; P11229; CHO-K1 hM1, Fluo-8 calcium fluorescence, agonist mode; 0% DMSO, 100% acetylcholine EC100; AID 588814; actives 0.33% (n = 360,000);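 active = activation above the run's mean compound activation plus 3 SD, cut at about 16% in these data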;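 also: peak over basal fluorescence ratio within a 140 s kinetic read after compound addition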
Target sequence (P11229 whole entry, looked up): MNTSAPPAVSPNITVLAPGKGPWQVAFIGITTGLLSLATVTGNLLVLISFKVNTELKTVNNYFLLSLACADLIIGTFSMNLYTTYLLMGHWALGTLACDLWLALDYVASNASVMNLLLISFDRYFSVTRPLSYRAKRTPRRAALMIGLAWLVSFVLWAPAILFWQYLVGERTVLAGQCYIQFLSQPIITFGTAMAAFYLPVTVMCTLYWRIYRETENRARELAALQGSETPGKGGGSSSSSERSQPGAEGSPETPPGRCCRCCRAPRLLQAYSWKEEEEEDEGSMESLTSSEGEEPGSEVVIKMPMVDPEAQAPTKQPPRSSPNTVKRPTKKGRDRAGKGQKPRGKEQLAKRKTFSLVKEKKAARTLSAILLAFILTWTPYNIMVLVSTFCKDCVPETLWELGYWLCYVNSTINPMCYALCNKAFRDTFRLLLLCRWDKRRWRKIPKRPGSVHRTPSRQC
M1 PAM parental: counter-screen for M1 PAMs: effect in parental CHO-K1 cells | ATP EC20, Fluo-8 calcium fluorescence; 0% at ATP EC20, 100% at ATP max | activation, % at 3 µM | actives 0.02% (n = 360,000);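 active = activation above the run cutoff, the mean activation of all test compounds plus 3 SD, cut at about 40% in these data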;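 also: peak over basal fluorescence ratio in a 140 s read after ATP addition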
CHO-K1 Ca antag: counter-screen for M1 antagonists: effect in parental CHO-K1 cells. ATP-induced calcium, Fluo-8 fluorescence. inhibition, % at 3 µM. actives 0.6% (n = 360,000);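 active = inhibition above a per-plate cutoff, the plate's mean sample inhibition plus 3 SD, cut at about 24% in these data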
CHRM1 PAM: positive allosteric modulators of human M1 muscarinic receptor | AID 588819 | actives 0.088% (n = 360,000) | P11229 | activation, % at 3 µM | CHO-K1 hM1, Fluo-8 calcium fluorescence, ACh EC20; 0% = ACh EC20, 100% = maximal ACh; in the data active = activation above about 19%, passing the limit was not always enough
CHRM1 antagonist: human CHRM1 antagonism; P11229; CHO-K1 hM1, Fluo-8 calcium fluorescence, ACh EC80 antagonist; inhibition, % at 3 µM; actives 1.3% (n = 360,000);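 active = percent inhibition above its own plate's cutoff, namely the mean of that plate's compound wells plus 3 SD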;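 also: peak over basal fluorescence ratio during 140 s after agonist addition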
CHO-K1 Ca ag: counter-screen for M1 agonists: effect in parental CHO-K1 cells; Fluo-8 calcium fluorescence; scaled to maximal ATP response, vehicle zero; activation, % at 3 µM; actives 0.48% (n = 360,000); AID 602248; in the data active = activation above about 15%;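 also: untransfected CHO-K1 host cells lacking M1 receptor as counterscreen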
Hits are given with their value; . = inactive; / = no result shown.

SMILES	CHRM1 agonist	M1 PAM parental	CHO-K1 Ca antag	CHRM1 PAM	CHRM1 antagonist	CHO-K1 Ca ag
CCn1c(SCC(=O)N2CCC(C)CC2)nc2c1c(=O)n(C)c(=O)n2C	.	.	.	28	.	.
CC(=O)N1CCc2cc(S(=O)(=O)N3CCc4ccccc43)ccc21	.	.	.	.	59.7	15.2
COc1ccc(CN2CCN(S(=O)(=O)c3ccc(NC(C)=O)cc3)CC2)cc1OC	.	.	.	.	.	.
CC(C)(C)OC(=O)NCCCCCNC(=O)c1nc[nH]c1C(=O)NCC(=O)OCc1ccccc1	.	.	.	.	39	.
COc1ccc(Cn2c(C(F)(F)F)ccc(C(N)=O)c2=O)cc1	.	.	.	.	.	.
Cc1ccc(OCCn2cncn2)c([N+](=O)[O-])c1	.	.	.	.	.	19.1
O=C(NCc1n[nH]c(=O)c2ccccc12)C1CC(=O)N(c2ccccc2)C1 (stereo not given)	.	.	.	.	.	.
CC(C)(Oc1ccc(Cl)cc1)C(=O)OCc1nc2ccsc2c(=O)[nH]1	.	.	.	.	.	.
O=S(=O)(c1ccc(NCc2ccccc2)cc1)N1CCOCC1	.	.	25.0	.	.	.
COc1c(F)c(F)c(C(=O)Nc2ccc(N3CCN(Cc4ccccc4)CC3)cc2)c(F)c1F	.	.	.	.	47.3	.
N/C(=N\OC(=O)CC1CCCCC1)c1ccncc1	.	.	.	.	.	17
COc1c(Br)cc(/C=N/n2c(-c3ccccc3)n[nH]c2=S)c(O)c1Br	.	.	.	.	.	.
COc1ccc(CCNC(=O)Cc2ccsc2)cc1	.	.	.	.	.	.
COc1ccc(N2CCN(CC(=O)c3c[nH]c4ccccc34)CC2)cc1	.	.	24	.	.	.
O=C(COC(=O)C1CC1)NCc1ccccc1	.	.	.	.	.	.
COC(=O)c1ccc(COC(=O)CCc2nc(-c3ccccc3)c(-c3ccccc3)o2)cc1	.	.	.	.	.	.
C=CC(O)(C#CCN(CC)CC)c1ccccc1 (stereo not given)	.	.	.	.	37.9	.
CC(C)Oc1ccc(C(CCNCc2ccc(O)cc2)c2ccccc2)cc1 (stereo not given)	.	.	.	.	.	20.8
Cc1cc(C)c(O)c(-c2n[nH]c3c2C(c2cccc(O)c2)N(Cc2ccco2)C3=O)c1 (stereo not given)	.	.	.	.	.	.
COc1ccc(COc2cc(-c3cccc(OC)c3)nc3ccc(NC(=O)c4ccc(C)cc4)cc23)cc1	.	.	.	.	.	.
Cc1cc(OCC(=O)Nc2ccc(CN3CCCCC3)cc2)ccc1Cl	.	.	.	.	50.5	.
CC(=O)c1cc(-c2ccc(F)cc2)n(CCC(=O)Nc2cccnc2)c1C	.	.	.	.	.	.
CC1(c2ccc(OC(F)F)cc2)NC(=O)N(CC(=O)NC2CCCCC2)C1=O (stereo not given)	.	.	.	.	.	.
CC(C)(C)n1nnnc1C(c1cccs1)N(Cc1ccccc1)Cc1ccco1 (stereo not given)	.	.	.	.	.	.
CCN(CC)CCNC(=O)C12CC3CC(CC(C3)C1)C2	.	.	.	.	.	.
SMILES	CHRM1 agonist	M1 PAM parental	CHO-K1 Ca antag	CHRM1 PAM	CHRM1 antagonist	CHO-K1 Ca ag
CCN(CC)CC#CCC(O)(c1ccccc1)c1ccc(Br)cc1 (stereo not given)	.	.	.	.	91.7	.
COc1ccc([C@H]2C(C#N)=C([S-])N[C@](C)(O)[C@@H]2[n+]2ccccc2)cc1	.	.	.	.	74	.
Cc1ccc2c(c1)C(=O)C(=O)N2Cc1ccc(Cl)cc1	16.9	.	.	.	.	.
CCCCSc1nc2c(cc1C#N)CCC2	.	.	.	.	.	.
Cc1onc(-c2ccccc2)c1NC(=O)Nc1ccc(OC(F)F)cc1	.	.	.	.	.	25
CCOc1cccc(OCCOCCN(C)Cc2ccccc2)c1	.	.	.	.	31	.
CC(/C=C/c1ccco1)=N\NC(=O)CNc1cccc(C)c1	.	.	.	.	.	.
COc1ccccc1OCCn1cc(C(=O)c2ccco2)c2ccccc21	.	.	.	.	.	20
COc1ccc(CN2CCC(Oc3ccc(C(=O)N4CCCC4)cc3)CC2)c(F)c1	.	.	.	.	61	.
COC(=O)c1ccc(CN2CCC(Oc3ccc(C(=O)N4CCCCC4)cc3)CC2)cc1	.	.	.	.	97.0	.
COC(=O)c1sc(NC(=S)NNC(=O)c2c(Br)c(C)nn2C)c(C(=O)OC)c1C	.	.	.	.	.	.
Cc1cc(NC(c2cccnc2)c2ccc3cccnc3c2O)no1 (stereo not given)	.	.	.	.	.	.
O=C(C1CCC(CNS(=O)(=O)c2cccc3nsnc23)CC1)N1CC=C(c2ccccc2)CC1 (stereo not given)	.	.	26	.	.	.
Cc1ccnc(N/C=C(\C#N)c2nc(-c3cccc(Br)c3)cs2)c1	161	.	39	.	43	85
CCc1ccccc1NNC(=O)c1snnc1C	.	.	.	.	.	.
CCOC(=O)C1CCCN(CCC(=O)Nc2ccc(Br)c(C)c2)C1 (stereo not given)	24	.	.	.	.	.
Cc1noc(C)c1COc1ccc(C(=O)OC(C)C(=O)Nc2ccc(S(=O)(=O)N3CCOCC3)cc2)cc1 (stereo not given)	.	.	.	.	.	17.5
CCc1c(C)nc(N2CCN(c3ccc(OC)cc3)CC2)[nH]c1=O	.	.	.	.	.	.
O=C(Cn1cccc1C(=O)c1ccccc1)NCc1ccc2c(c1)OCO2	.	.	53.3	.	.	.
NNC(=O)c1csc(-c2cccc(C(F)(F)F)c2)n1	.	.	.	.	.	.
CCOC(=O)C1CCCN(C(=O)COc2ccc(C(=O)c3ccccc3)cc2)C1 (stereo not given)	.	.	.	.	.	.
O=S1(=O)CC(N2CC=CC2)CN1Cc1cn(Cc2cccc(C(F)(F)F)c2)nn1 (stereo not given)	/	.	.	/	/	.
O=C(NNC(=O)c1cnccc1C(F)(F)F)c1ccccc1	.	.	.	.	.	16
